According to PubChem BioAssay (NCI):
This is part of a sample that, as a whole, favours compounds with a hit. Of some 83,000 tested, about 20% had one in any assay.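 Note: values are percent growth. 100 is the growth of untreated cells, values between 100 and 0 indicate rising inhibition; between -100 and 0 indicates cell death.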 Values without a mark were called inactive. The source made the active and inactive calls. Rule for the calls: active = growth percent below 10; inactive = the rest.

Test system: HOP-62 NSCLC
Assay: NCI-60 one-dose screen, 48 h (100 = growth as untreated, 0 = no growth, -100 = all killed)
Settings: 10 µM unless noted

Q: With `O=C(CCl)c1ccc([N+](=O)[O-])o1` as the molecule, how does the growth read?
A: 86.4%

Q: With `CCCCCSC1C2C(=O)C(Br)=CC13CCNc1c(O)c4c5c(c13)=[N+]2CCC=5C=N4` (configuration not stated) as the molecule, how does the growth read?
A: -73.2% (active)

Q: How did the growth turn out when `COc1ccc(C/C(C)=C(\c2ccc(OCCN3CCOCC3)cc2)c2ccc(OC(=O)Cc3ccccc3)cc2)cc1` was run?
A: -74.1% (active)

Q: `Cn1cc(-c2csc(-c3cn(CCCCN4CCCCC4)c4ccc(F)cc34)n2)c2cccnc21` was tested. Which growth did it give?
A: 88.8%

Q: Which growth does the source give for `COc1ccc2c(c1)c(-c1nc(-c3cn(C)c4ncccc34)cs1)cn2CCCCN1CCCCC1` here?
A: -78.5% (active)

Q: `C[n+]1c(/C=C/c2ccc(N(CCCl)CCCl)cc2)sc2ccccc21` was tested. Which growth did it give?
A: 52.2%

Q: `C=CC[Se]C(=O)c1ccccc1OC(C)=O` was tested. Which growth did it give?
A: -7.57% (active)

Q: For `CC(=O)OC1CCC2C3CCC4=C/C(=N/OC(=O)c5ccc(N(CCCl)CCCl)cc5)CCC4(C)C3CC(C)C12` (configuration not stated), which growth is on record?
A: 78.6%

Q: Which growth does the source give for `CCCCCCCC[n+]1ccc2ccccc2c1` here?
A: 77.2%

Q: How did the growth turn out when `Cn1cccc1C1CC(=O)N(CCC[Se]C#N)C1=O` (configuration not stated) was run?
A: -75.7% (active)

Q: How did the growth turn out when `C[Se]C(=O)c1ccccc1OC(C)=O` was run?
A: 48.9%

Q: For `O=C1Nc2ccccc2C2c3cccn3-c3ccccc3CN12` (configuration not stated), which growth is on record?
A: 34.5%

Q: For `CCOC(=O)[C@@H](C)C[C@H](Cc1ccccc1)NC(=O)c1csc([C@@H](C[C@H](C(C)C)N(C)C(=O)[C@H](CCC(C)C)NC(=O)[C@H]2CCCCN2C)OC(C)=O)n1`, which growth is on record?
A: 13.8%

Q: How did the growth turn out when `COC(=O)[C@H](C[C@H](Cc1ccccc1)NC(=O)c1csc([C@@H](C[C@H](C(C)C)N(C)C(=O)[C@@H](NC(=O)[C@H]2CCCCN2C)C(C)C)OC(C)=O)n1)NC(=O)OCc1ccccc1` was run?
A: 18.6% [8.5 µM]

Q: With `CC1(C)N=C(N)N=C(N)N1c1ccc(OCCCNC(=O)Nc2ccc(S(=O)(=O)F)cc2)c(Cl)c1` as the molecule, how does the growth read?
A: 49%

Q: With `O=C(CN1CCN(C(=O)c2ccco2)CC1)Nc1ccc(Cl)cc1C(=O)c1ccccc1Cl` as the molecule, how does the growth read?
A: 105%

Q: With `Cc1cc(N(CCCl)CCCl)ccc1C=Nc1ccccc1-c1ccccc1` as the molecule, how does the growth read?
A: 54.6%

Q: With `Cn1cc(-c2csc(-c3cn(CCN4CCOCC4)c4ccccc34)n2)c2cccnc21` as the molecule, how does the growth read?
A: 55.3%

Q: For `CCOC(=O)[C@@H](C)C[C@H](Cc1ccccc1)NC(=O)c1csc([C@@H](C[C@H](C(C)C)N(C)C(=O)[C@H](CC)NC(=O)[C@H]2CCCCN2C)OC(C)=O)n1`, which growth is on record?
A: 20.2%

Q: With `ClC1=C(Cl)C(Cl)(C2(Cl)C(Cl)=C(Cl)C(Cl)=C2Cl)C(Cl)=C1Cl` as the molecule, how does the growth read?
A: 60.4%

Q: `O=C([O][Hg][CH2]C1OCCOC1[CH2][Hg][O]C(=O)c1ccccc1)c1ccccc1` (configuration not stated) was tested. Which growth did it give?
A: 98.6%

Q: `COc1ccc([As]=[As]c2ccc(OC)c(NCS(=O)(=O)O)c2)cc1NCS(=O)(=O)O` (configuration not stated) was tested. Which growth did it give?
A: 39.7%

Q: For `[Cl][Hg][n]1c(-c2ccco2)nc2ccccc21`, which growth is on record?
A: 115%

Q: `CCC[CH2][Sn]([CH2]CCC)([CH2]CCC)[O]c1ccc(Cl)cc1Cl` was tested. Which growth did it give?
A: -91.7% (active)

Q: Which growth does the source give for `NC(CCl)CCl` here?
A: -100% (active)

Q: Which growth does the source give for `CN1CCC(c2c[nH]c3ccccc23)C1` (configuration not stated) here?
A: 84.3%

Q: How did the growth turn out when `CCCCCCCCCCCCCCCCCC1OC[C@@H](COC(=O)O[C@@H](C(=O)O[C@H]2C[C@@]3(O)[C@@H](OC(=O)c4ccccc4)[C@@H]4[C@]5(OC(C)=O)CO[C@@H]5C[C@H](O)[C@@]4(C)C(=O)[C@H](OC(C)=O)C(=C2C)C3(C)C)[C@@H](NC(=O)c2ccccc2)c2ccccc2)O1` (some centres not stated) was run?
A: 68.4%

Q: Which growth does the source give for `CC1=C([Te]c2ccc(O)cc2)C(=O)c2ccccc2C1=O` here?
A: -25.2% (active)

Q: With `O=C1NC(=O)C(=Cc2cn(CCCCCCn3c4ccccc4c(=O)c4ccccc43)c3ccccc23)C(=O)N1` as the molecule, how does the growth read?
A: 86.7%

Q: With `CC(C)OC(=O)[C@H](C)NP(=O)(Oc1ccccc1)C1CCCN(O)C1=O` (some centres not stated) as the molecule, how does the growth read?
A: 111%

Q: With `CCCCCCC(=O)NC1=C(N2CC2)C(=O)C(NC(=O)CCCCCC)=C(N2CC2)C1=O` as the molecule, how does the growth read?
A: 47.2%

Q: How did the growth turn out when `COc1ccc(/C=C\c2cc(OC)c(OC)c(OC)c2)cc1NS(=O)(=O)c1ccc(Cl)cc1` was run?
A: 83.9%

Q: How did the growth turn out when `CC[C@H](C)[C@H](NC(=O)[C@H]1CCCCN1C)C(=O)N(C)[C@H](CC(=O)c1nc(C(=O)N[C@@H](Cc2ccccc2)C[C@H](C)C(=O)O)cs1)C(C)C` was run?
A: 77%

Q: How did the growth turn out when `C[C@]12C[C@@H](CO)[C@H](O)C[C@@H]1CC[C@@H]1[C@@H]2CC[C@]2(C)[C@@H](O)CC[C@@H]12` was run?
A: 107%

Q: Which growth does the source give for `[Cl][Hg][c]1cc[c]([Hg][Cl])o1` here?
A: 72.9%

Q: With `NC(=S)c1cn(C2OC(CO)C(O)C2O)c2ncnc(N)c12` (configuration not stated) as the molecule, how does the growth read?
A: -30% (active)

Q: `COC(=O)CC[C@H](Cc1ccccc1)NC(=O)c1csc([C@@H](C[C@H](C(C)C)N(C)C(=O)[C@@H](NC(=O)[C@H]2CCCCN2C)C(C)C)OC(C)=O)n1` was tested. Which growth did it give?
A: 52.7%
